# An excerpt weighted towards active compounds, which were near 3.4% of everything screened.
# NF-kB neuron act = compounds increasing NF-kB expression in human neuronal cells | NF-kB reporter expression; active compounds read high | fold change at 12.5 µM | 190,000 tested, 1.6% active; in the data active means fold change above about 3.3
# ssDAF12 agonist = S. stercoralis DAF-12 activation, primary screen | activation, % at 6.8 µM | 370,000 tested, 1% active | HEK293 ssDAF-12/GRIP1 lit1-tk-luc reporter, luminescence; % of 3 µM dafachronic acid response;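 active means activation above the mean over all tested compounds plus 3 SD, cut at about 0.9% in these data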;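 further: 0% = DMSO-only wells and 100% = 3 µM delta7-dafachronic acid wells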
# hgDAF-12 ag = hgDAF-12 agonism, primary luciferase screen; HEK293 GAL4-hgDAF12 UAS-luciferase reporter, agonist luminescence; normalized to butyrate control; activation, % at 6.8 µM; 370,000 tested, 1.8% active; AID 687014;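 active means activation above a cutoff set at the mean of all screened compounds plus 3 SD, cut at about 10% in these data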;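 further: 0% = DMSO wells and 100% = sodium butyrate wells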
# hcDAF12 agonist = activates DAF-12 receptor from parasite H. contortus. HEK293 hcDAF-12 lit1-tk-luc reporter, luminescence; 0% DMSO, 100% Δ7-dafachronic acid. 370,000 tested, 1.4% active. activation, % at 6.8 µM;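 active means activation above the mean of all tested compounds plus 3 SD, cut at about 5.5% in these data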;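 further: 100% = response to 3 µM Δ7-dafachronic acid high control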
# APP 5'UTR act = APP 5'UTR luciferase reporter activation; activation, % at 2 µM; SH-SY5Y APP 5'UTR luciferase reporter, luminescence; zero percent = DMSO vehicle wells; AID 1276; 190,000 tested, 1% active;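 active means activation above a set limit, based on mean plus 3 SD of controls, cut at about 140% in these data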
# An asterisk follows results filed as active; nt = no result shown.
SMILES,NF-kB neuron act,ssDAF12 agonist,hgDAF-12 ag,hcDAF12 agonist,APP 5'UTR act
Fc1ccc(F)c(Cn2ccc3ccc(-c4ccc5ccn(Cc6cc(F)ccc6F)c5c4)cc32)c1,nt,0,-1,0,nt
CCOC(=O)C1CCN(C(=O)C(C)(C)NC(=O)Nc2ccc(Cl)cc2Cl)CC1,nt,-1,-3,-1,nt
COc1ccc(CNC(=O)c2ccc(C(C)(C)C)cc2)cc1,2.8,0,8,2,37
C[C@H]1[C@H](NC(=O)c2ccc(C(C)(C)C)cc2)CC[C@@]23CCCN2C(=O)CCC[C@@H]13,nt,-2,-2,-3,nt
CCCCOc1ncnc2c1[nH]c1ccc(OC)cc12,4.4*,-1,8,1,69
O=C(Nc1nc2c(F)c(F)c(F)cc2s1)c1ccco1,nt,-1,5,1,nt
CC(C)C[C@H](NC1(C(=O)NC2CCCCC2)CCOCC1)C(=O)NCC(c1ccccc1)c1ccccc1,nt,-2,1,-2,nt
CCCCCCCc1ccc(-c2ccc(O)cc2)nc1,1.1,-1,12*,2,27
C=CCOc1nc(-c2ccccc2Cl)nc2ccccc12,nt,1.4*,1,2,nt
CC(=O)Nc1ccc(-c2csc(Nc3cccc(C)n3)n2)cc1,6.2*,0,11*,1,168*
O=C1c2cccc3cccc(c23)C(=O)C1(O)O,nt,-1,0,5.8*,nt
Nc1c(C(=O)C2CC2)sc2nc3c(cc12)CCC3,5.4*,0,11*,4,120
O=C(N/N=C/c1cccs1)c1cc(-c2cccc3ccccc23)n[nH]1,1.5,-1,11*,0,23
OC(c1ccco1)c1nc(-c2cccs2)cs1 (stereo not drawn),nt,1.4*,5,5.8*,nt
Cc1ccc(C)c(C2=CSC3=NCCN23)c1,1.1,0,1,6.2*,18
O=C(Nc1ccc2ccccc2c1)c1ccc(Cl)cc1Cl,nt,0,11*,5,nt
Cc1ccc(/C(N)=N/OC(=O)c2ccc(Cl)cc2Cl)cc1,1.6,-1,-3,2,154*
CCOC(=O)/C(=C\c1ccccc1)C(=O)c1cc(C(C)=O)c(Nc2ccccc2)s1,9.7*,-1,-3,-1,-11
O=C(C1=C(O)C(=O)N(CC2CCCO2)C1c1ccccc1[N+](=O)[O-])c1ccco1 (stereo not drawn),nt,1.2*,1,5,nt
Cc1ccc(NC(=O)/C(C#N)=C/c2cccs2)c(C)c1,3.9*,0,6,2,90
Cc1ccc(C(=O)Cn2nnc3ccccc32)cc1,3.3*,0,11*,3,104
Nc1[nH]c(C(=O)c2ccccc2)c(-c2ccc(Cl)cc2Cl)c1C(=O)NCCc1c[nH]c2ccccc12,nt,-1,2,-3,nt
O=Nc1c(O)c2ccccc2c2ccccc12,nt,-2,-12,-5,nt
CC(=O)OCC(=O)NCC1CCN(C(=O)C(=O)c2cc3ccccc3o2)CC1,nt,-1,0,-1,nt
Cc1cccc(C)c1NC(=O)C(c1ccncc1)n1c(=O)c(-c2ccco2)nc2ccccc21 (stereo not drawn),nt,2.1*,5,5,nt
SMILES,NF-kB neuron act,ssDAF12 agonist,hgDAF-12 ag,hcDAF12 agonist,APP 5'UTR act
O=C(Nc1ccc2nccnc2c1)Nc1ccccc1Cl,nt,-2,11*,-1,nt
Cc1ccc(NC(=O)NNC(=O)c2cc3ccccc3cc2O)cc1C,nt,0,1,2,nt
COc1ccc2c(c1OC)C(=O)OC2Nc1nc2ccccc2s1 (stereo not drawn),nt,-1,1,2,nt
C[C@@H]1[C@@H](c2ccccc2)c2cc3ccccc3nc2C(=O)C[C@@H]1C(=O)N1CCCC1,nt,-1,1,-1,nt
COc1cc(C(Nc2ccccn2)c2ccc3ccc(C)nc3c2O)cc(OC)c1O (stereo not drawn),6*,nt,nt,nt,-18
CN(Cc1ccccc1)Cc1c(O)ccc2ccccc12,nt,-1,0,1,nt
O=C(CNC(=O)c1ccco1)Nc1ccc2c(c1)OCCO2,nt,-1,-3,-2,nt
O=C(NCC1CC1)c1ccc2c3n(nc2c1)-c1ccc(Cl)cc1CO3,nt,-1,12*,2,nt
CCOC(=O)/C(C#N)=C/c1cn(CCOc2ccccc2)c2ccccc12,1.1,6.7*,1,-1,4
COc1ccc(S[C@]2(C(=O)N3CCN(c4ncccn4)CC3)CC(=O)N(S(=O)(=O)c3ccc(F)cc3)[C@@H]2c2ccc(OC)cc2)cc1,nt,-2,1,-1,nt
CC1CCN(C(=O)CSc2nc3ccccc3s2)CC1,2.8,0,12*,6.5*,94
Brc1ccc(-c2ncc(-c3ccccc3)cn2)cc1,5.7*,-1,7,0,31
CC(=O)N1c2ccccc2C(=O)NCC1C(=O)NC(C)(C)C (stereo not drawn),nt,-1,1,-1,nt
COc1ccc2cc(-c3cn(C(=O)N(c4ccccc4)c4ccccc4)nn3)ccc2c1,nt,-1,1,2,nt
Cn1c(=O)c2[nH]c(-c3ccccc3O)nc2n(C)c1=O,0.92,nt,nt,nt,3
CC(C)C[C@@H]1COc2cc(Br)ccc2S(=O)(=O)N1Cc1cn(Cc2ccc(F)cc2)nn1,nt,-1,1,-2,nt
O=C(NCC1CCN(C(=O)C(=O)c2cccs2)CC1)c1ccc2c(c1)CCO2,nt,-1,1,-1,nt
CC(=O)n1c2c(c3ccccc31)OC(N)=C(C#N)C2c1ccc(C(C)C)cc1 (stereo not drawn),0.61,-1,-1,5.6*,48
S=c1[nH]nc(C2CC2)n1Cc1ccco1,1.4,-2,-1,-1,-3
O=C(NCCCn1ccnc1)Nc1ccc(Cl)c(Cl)c1,0.89,-1,0,5.8*,12
CCCOc1ccc(-c2nnc(-c3ccncc3)o2)cc1,3.7*,-1,11*,1,124
CCN(CC)CCNC(=O)c1cccc(NC(=O)C(=O)c2ccccc2NC(C)=O)c1,1.1,0,4,5.9*,14
COc1ccc(C(=O)Nc2ccc(C)cn2)c(OC)c1,1.2,-2,-7,-1,24
CC(C)CC(=O)Nc1ccc(-c2cn3ccsc3n2)cc1,6.7*,0,11*,2,169*
CC1CCCCN1Cc1c(O)ccc2c(=O)c(-c3ccc(Br)cc3)coc12 (stereo not drawn),nt,-1,-2,0,nt
SMILES,NF-kB neuron act,ssDAF12 agonist,hgDAF-12 ag,hcDAF12 agonist,APP 5'UTR act
O=C(Nc1cccc(-c2cnc3ccccc3n2)c1)c1ccco1,0.64,-1,1,-1,nt
Cc1ccc(-c2nnc(Cc3ccc([N+](=O)[O-])cc3)o2)cc1,2.7,-1,12*,3,147*
Cc1ccc(NC(=O)c2ccc(OC(=O)COc3ccc(Cl)c(C)c3)cc2)cc1,1.9,0,13*,4,132
COc1ccc(C(=O)Nc2cc(Cl)ccc2OC(=O)c2ccc(OC)cc2)cc1,2.5,nt,nt,nt,60
O=C(CNC(=O)c1cccc(S(=O)(=O)N2CCc3ccccc32)c1)Nc1ccc(F)c(F)c1F,nt,-1,-6,-1,nt
Cc1ccc2nc(-c3ccc(NC(=O)CSc4nnc(-c5ccccc5)n4Cc4ccco4)cc3)sc2c1,nt,-1,12*,1,nt
O=C(c1ccc(-c2ccccc2Cl)o1)N1CCC1,nt,0,8,1,nt
Cc1c(NC(=O)COC(=O)c2cc(-c3ccc(-c4ccccc4)cc3)nc3ccccc23)c(=O)n(-c2ccccc2)n1C,4.1*,-1,1,3,100
O=C(Nc1cccn(Cc2c(Cl)cccc2Cl)c1=O)c1c(Cl)cccc1Cl,0.89,-2,-2,0,-3
